Experimental data: PubChem BioAssay AID2099 (Broad Institute, 2009)
The campaign covered roughly 330,000 compounds. About 230 (0.07%) were called active. This excerpt belongs to a sample that is enriched for actives. A number with no mark means an inactive call.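 How the source made its calls: active means more than half of a compound's replicate wells show inhibition beyond 50%, single wells judged on their own value; inconclusive means some, but no more than half, of replicates pass 50% inhibition; inactive means no replicate passes 50% inhibition.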

Target: Lysine-specific demethylase 4C (Homo sapiens) (UniProt Q9H3R0)
Sequence (Q9H3R0 1-420 limits assumed): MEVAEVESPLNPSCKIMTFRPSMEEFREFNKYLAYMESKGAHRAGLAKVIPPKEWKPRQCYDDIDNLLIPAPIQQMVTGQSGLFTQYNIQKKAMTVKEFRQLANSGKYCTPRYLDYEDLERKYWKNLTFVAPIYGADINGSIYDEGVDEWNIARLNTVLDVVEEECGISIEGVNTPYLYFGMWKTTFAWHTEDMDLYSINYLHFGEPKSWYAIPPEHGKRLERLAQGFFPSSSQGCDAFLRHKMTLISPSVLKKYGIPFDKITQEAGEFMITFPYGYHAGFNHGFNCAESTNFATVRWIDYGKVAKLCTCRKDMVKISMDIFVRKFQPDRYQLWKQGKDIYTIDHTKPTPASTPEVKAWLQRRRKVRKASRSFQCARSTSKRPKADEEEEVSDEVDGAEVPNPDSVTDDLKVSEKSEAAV
Experiment: JMJD2C H3K9me3 demethylation blockers – biochemical, fluorescence, DELFIA europium, primary screen (AID 2099);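 further: signal counts dimethyl H3K9 product captured on neutravidin plate; 0% = median of DMSO wells and 100% = 0.3 times that DMSO median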
Conditions: GST-JMJD2C(1-420) H3K9me3 demethylation, at 2.35 µM, stronger effect = higher value

Row | Structure (SMILES) | inhibition
1 | O=c1[nH]c(O)c(C=Nc2cc(F)cc(F)c2)c(=O)[nH]1 | 8.75%
2 | Cc1ccc2c(c1)=C/C(=C\c1c(O)[nH]c(=O)[nH]c1=O)C(=O)N=2 | 68.2% (active)
3 | COc1ccc(CN2CCN(c3ccccc3F)CC2)c(OC)c1 | 2.07%
4 | NCC(O)c1ccc(O)cc1 (stereo not given) | 4.95%
5 | O=C1N=c2ccccc2=C/C1=C\c1c(O)[nH]c(=S)[nH]c1=O | 0.999%
